Cardio protect: protects H9c2 cardiomyocytes from peroxide injury | 0.63% of 360,000 active | AID 588492 | H2O2 injury protection, ATPLite, 2 h | protection from H2O2 cell death, % at 20 µM;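 active = compounds giving at least 50% protection of heart cells from peroxide-induced death in the single-dose screen, raw or plate-pattern-corrected value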;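 also: 0% = DMSO wells with peroxide and 100% = DMSO wells without peroxide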
HSV augment: increases HSV replication in cells. 0.005% of 220,000 active. HSV replication augmentation in cells, fold increase. AID 1956. maximum fold increase; in the data active = maximum fold increase above about 1.5; tested in PC3 cells
pCIP destab: compounds decreasing mouse p/CIP protein stability; F442A p/CIP-EGFP cells, EGFP fluorescence, 16 h; decrease of EGFP signal, % at 10 µM; 0.01% of 290,000 active; AID 1984;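 active = EGFP signal decrease of at least 30% at 10 µM or well 3 SD below plate mean, unless failing retest; inactive = the rest, including hits failing retest or dose response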
Target sequence (Q05BA5 1-1403): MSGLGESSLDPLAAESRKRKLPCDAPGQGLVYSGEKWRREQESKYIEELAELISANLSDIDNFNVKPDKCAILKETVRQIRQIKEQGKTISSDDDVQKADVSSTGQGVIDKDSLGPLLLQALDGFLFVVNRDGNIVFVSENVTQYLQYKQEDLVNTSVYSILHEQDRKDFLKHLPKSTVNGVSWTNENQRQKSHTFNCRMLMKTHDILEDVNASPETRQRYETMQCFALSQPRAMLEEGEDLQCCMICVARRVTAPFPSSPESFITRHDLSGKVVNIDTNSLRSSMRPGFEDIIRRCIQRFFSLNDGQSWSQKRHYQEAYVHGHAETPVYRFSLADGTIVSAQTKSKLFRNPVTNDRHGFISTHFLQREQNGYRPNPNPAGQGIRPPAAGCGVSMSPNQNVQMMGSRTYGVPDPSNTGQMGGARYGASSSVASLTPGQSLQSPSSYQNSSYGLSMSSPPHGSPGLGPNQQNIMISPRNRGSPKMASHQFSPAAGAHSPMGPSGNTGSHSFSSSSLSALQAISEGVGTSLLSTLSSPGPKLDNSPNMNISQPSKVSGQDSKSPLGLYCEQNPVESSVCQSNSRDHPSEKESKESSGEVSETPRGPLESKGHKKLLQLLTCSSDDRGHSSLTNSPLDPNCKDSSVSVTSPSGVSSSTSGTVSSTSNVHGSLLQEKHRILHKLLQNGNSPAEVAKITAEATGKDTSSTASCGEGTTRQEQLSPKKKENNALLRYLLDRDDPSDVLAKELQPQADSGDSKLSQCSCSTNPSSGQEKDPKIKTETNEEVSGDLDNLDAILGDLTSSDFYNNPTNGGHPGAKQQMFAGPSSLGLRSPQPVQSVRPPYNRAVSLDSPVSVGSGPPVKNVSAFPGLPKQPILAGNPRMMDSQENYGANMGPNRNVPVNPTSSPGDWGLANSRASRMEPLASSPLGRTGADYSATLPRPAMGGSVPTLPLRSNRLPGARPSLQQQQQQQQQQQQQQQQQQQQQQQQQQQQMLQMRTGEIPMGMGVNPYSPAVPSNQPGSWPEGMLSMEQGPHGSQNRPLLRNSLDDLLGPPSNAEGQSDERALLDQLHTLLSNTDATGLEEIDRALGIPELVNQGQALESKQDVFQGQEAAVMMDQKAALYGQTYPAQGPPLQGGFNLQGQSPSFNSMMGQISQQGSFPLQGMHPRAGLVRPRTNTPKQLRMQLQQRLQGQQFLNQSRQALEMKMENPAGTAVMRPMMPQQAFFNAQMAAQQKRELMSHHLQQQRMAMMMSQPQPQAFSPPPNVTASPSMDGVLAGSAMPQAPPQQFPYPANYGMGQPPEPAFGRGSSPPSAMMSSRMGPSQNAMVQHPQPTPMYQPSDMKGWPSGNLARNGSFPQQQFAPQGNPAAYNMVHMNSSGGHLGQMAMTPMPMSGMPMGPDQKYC
MIN6 prolif-1: induces beta-cell replication in MIN6 cells; MIN6 cells proliferation, ATPlite luminescence, 48 h; cells starved in 0.2% serum; 100% = growth in 10% serum; proliferation, % at 10 µM; 0.29% of 330,000 active;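 active = compounds whose signal lies at least 3.5 SD above the mean of all wells on their plate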;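 also: 0% = DMSO-treated cells in low-serum medium and 100% = 10% serum control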
Yeast superoxide: lowers age-related superoxide in aged yeast cells. S. cerevisiae aged cells, superoxide DHE fluorescence; stronger effect = lower value. superoxide response (% of plate mean), % at 10 µM. 0.18% of 330,000 active;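 active = superoxide response under a set limit, about three screen SD below normal, cut at about 65% in these data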;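 also: yeast aged for seven days with compound at 30 °C before DHE staining; 100% = average MFI of all compound-treated wells on the plate with controls excluded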
V-ATPase pHluor: alters yeast V-ATPase proton transport. S. cerevisiae, pHLuorin cytosolic pH fluorescence. response, % at 10 µM. 0.37% of 350,000 active. AID 504577; in the data active = response mostly above about 7.3%, no sharp cut-off; inactive = mostly below about 5.4%; also: actives read high
MIN6 prolif-2: confirmation of inducers of beta-cell replication in MIN6 cells | shares compounds with MIN6 prolif-1 | proliferation increase, % at 50 µM | 920 tested, under 10 active | MIN6 beta-cell proliferation, ATPlite luminescence, 48 h; cells kept in 0.2% serum; scaled between 0.2% and 10% serum;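 active = proliferation increase above 40% at any of the four tested concentrations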
* marks the source's active call; other numbers are inactive results; i = inactive; · = no result given. Shown are actives, neighbours in structure and some others; about 1.4% of the full set was active somewhere.

SMILES	Cardio protect	HSV augment	pCIP destab	MIN6 prolif-1	Yeast superoxide	V-ATPase pHluor	MIN6 prolif-2
c1ccc(-c2nc(NCc3cccnc3)c3oc4ccccc4c3n2)cc1	19	i	10	-5	102	2	·
Cc1cc(C(=O)CSc2nnc(-c3ccccc3)n2-c2ccccc2)c(C)n1-c1ncn[nH]1	-1	i	-8	6.9*	100	2	-4
CCCC(=O)Nc1nn(CC)c2nc3ccc(C)cc3cc12	4	·	-9	9.5*	88	-1	1
CCOC(=O)c1c(C)[nH]c(C)c1C(=O)COC(=O)/C=C/c1ccccc1[N+](=O)[O-]	4	·	·	9.1*	84	1	-5
COc1ccccc1NS(=O)(=O)c1cc(NC(=O)Cc2n[nH]c(=O)c3ccccc23)ccc1Cl	70*	·	·	-4	95	3	·
COc1ccc(OC)c2c1sc(=NC(=O)C1COc3ccccc3O1)n2C (configuration not stated)	-2	i	4	7.7*	96	-3	-2
CSc1ccccc1CNC(=O)C1(C)CCCN1CC(C)C (configuration not stated)	-3	·	·	·	·	·	·
CC1(C)CC(=S)Nc2ccccc2S1	-3	i	-3	11*	76	-1	-6
COc1ccc(C(=O)Nc2c3c(nn2-c2ccc(Cl)cc2)CS(=O)(=O)C3)cc1	1	·	0	-5	86	-7	·
Cc1c(-c2ccccc2)[n+](=O)c2c(n1[O-])CCC2	4	i	1	8.9*	87	1	-2
CC(=O)Nc1ccc(CN2CCCCCC2)cc1	6	·	6	5.5*	103	-4	2
CCOc1ccc(-c2noc(-c3cccnc3)n2)cc1OCC	14	i	-14	3	95	0	·
CCN(CC)CCCC1(CN)OCCc2ccccc21 (configuration not stated)	5	i	-6	8.4*	97	-4	0
COc1cc(OC)cc(-c2nc(-c3cccs3)no2)c1	-2	i	-12	7.7*	90	0	1
CCCc1ccc(S(=O)(=O)N2CCN(C(C)C(=O)NCc3ccccc3)CC2)cc1 (configuration not stated)	-7	·	·	-1	·	-1	·
COc1cccc(COc2nc3c(c(=O)n(C)c(=O)n3C)n2C)c1	7	·	-4	2	97	1	·
COc1ccc(-c2cc(C#N)nc(N3CCN(C)CC3)n2)cc1	1	i	-26	-3	89	0	·
COc1ccc(OC)c(/C=N/NC(=O)CSc2cc(C)nc3c(OC)cccc23)c1	0	i	5	10*	98	2	-1
O=C(CN(c1ccccc1)S(=O)(=O)c1ccccc1[N+](=O)[O-])Nc1cccnc1	2	·	-3	5.5*	91	1	0
COc1cc2c(cc1OC)C(c1ccccc1[N+](=O)[O-])N(C(C)=O)CC2 (configuration not stated)	8	·	0	-1	104	1	·
CCOC(=O)C1CCN(C(=O)Nc2ccc(OC(F)(F)F)cc2)CC1	-5	i	-9	1	94	2	·
Cc1ccc(S(=O)(=O)N(CC(O)CN2C(=O)NC(C)(C)C2=O)c2ccccc2)cc1 (configuration not stated)	0	i	-1	8.8*	95	-4	-1
Cc1cc(C)cc(OC(=O)CCN2C(=O)C3C4C=CC(C5CC45)C3C2=O)c1 (configuration not stated)	4	i	-10	3	83	-4	·
CN(C)C(=O)COc1ccc2ccc(=O)oc2c1	2	i	-2	-5	91	2	·
Cc1ccccc1-c1nnc(SCC(=O)Nc2ccc3c(c2)OCCO3)n1N	1	i	-4	0	83	-3	·
SMILES	Cardio protect	HSV augment	pCIP destab	MIN6 prolif-1	Yeast superoxide	V-ATPase pHluor	MIN6 prolif-2
CCOC(=O)CNC(=O)CSc1nc(N(C)C)nc(N2CCOCC2)n1	15	i	-4	5.5*	105	-3	3
CCn1c(SCC(=O)N=Nc2c(O)[nH]c3ccccc23)nc2ccccc21	1	i	-25	0.0*	99	3	-6
CCN(CC)c1ccc(NC(=O)CCS(=O)(=O)c2ccc(Br)cc2)c(C)c1	-9	·	-8	-3	92	2	·
O=C(CN1CCCC1)Nc1c(C(=O)C2CC2)oc2ccccc12	6	i	-8	7.1*	119	-1	-4
CCOC(=O)c1c(NC(=O)CC)sc(C(=O)NC2CCCC2)c1C	-4	·	4	8.1*	101	-2	-4
O=C(CC1SC(N2CCCC2)=NC1=O)Nc1ccc(C(=O)NCCOc2ccccc2F)cc1 (configuration not stated)	2	·	·	-3	·	1	·
COc1ccc(OCc2nn3c(-c4ccco4)nnc3s2)cc1	40	i	-15	-1	98	-7	·
COc1ccc(CN2CCC(n3nccc3NC(=O)CCc3ccccc3)CC2)c(C)c1C	0	·	7	-3	·	-1	·
Cc1ccc(C(=O)N/C(=C/c2cccnc2)C(=O)NCc2ccco2)cc1	4	i	2	4.7*	95	2	-1
CCOC(=O)c1sc(NC(NC(=O)c2ccco2)(C(=O)OC)C(F)(F)F)nc1C (configuration not stated)	-1	i	3	7.6*	99	1	-2
O=C(OCC(=O)N1CCN(c2ccccc2)CC1)c1cccs1	-6	·	·	3	100	-5	·
COc1ccc(Nc2nc(N(C)c3ccccc3)nc(N)c2[N+](=O)[O-])cc1	-14	·	-13	10*	89	3	4
CCOc1ccccc1/C=C/c1onc(C)c1S(=O)(=O)N1CCC(C(=O)N(CC)CC)CC1	1	·	-14	4.8*	114	-3	-6
CC(Sc1nnc(-c2ccco2)n1C)C(=O)Nc1nccs1 (configuration not stated)	1	·	·	-5	101	13	·
CNC(=S)N1CCN(S(=O)(=O)c2ccc3ccccc3c2)CC1	-4	·	-1	0	106	-1	·
CCN1C(=O)N(CC)C2C1N(C(C)=O)C(=O)N2C(C)=O (configuration not stated)	7	i	-8	8.2*	101	3	-1
Cc1oc2ccc(O)cc2c1C(=O)c1ccc(F)cc1	-5	·	·	15*	82	1	4
C=C(C)[C@@H]1CCC2(C(=O)O)CC[C@]3(C)[C@H](CC[C@@H]4[C@@]5(C)CCC(=O)C(C)(C)[C@@H]5CC[C@]43C)[C@@H]12 (some centres not stated)	-6	i	-4	-8	99	1	·
CCCc1cc(=O)[nH]c(SCC(=O)c2ccc3c(c2)OCCO3)n1	0	i	1	0.0*	90	-1	-6
